PubChem BioAssay AID1159580 (chemical genetic matrix, 2015)
Out of some 5,500 compounds screened, about 2,000 (36%) were called active. Inconclusive results (about 18%) are left out. Cut-off read from the data, not from the text of the source: active = normalized growth mostly below about 0.91 (no sharp cut-off); inconclusive = no clear call, values can overlap the other calls; inactive = mostly above about 0.92. The list shows a part of the results.

Assay: chemical genetic growth profiling, strain panel (AID 1159580);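 note: tested at 20 µM; growth read once vehicle control cultures reached saturation at 30 °C; 1 = growth at the plate median or of vehicle wells; lower values mean less growth of the strain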
Conditions: S. cerevisiae deletion strains, growth OD

Measured: normalized growth

O=C1C=CC(=O)c2c(O)c(Cl)c(Cl)c(O)c21
active: locus YAL021C, strain ccr4, stronger effect = lower value 0.0743 | locus YAL026C, strain drs2, stronger effect = lower value 0.0712 | locus YAL030W, strain snc1, stronger effect = lower value 0.065 | locus YBL061C, strain skt5, stronger effect = lower value 0.0691 | locus YBR009C, strain hhf1, stronger effect = lower value 0.0757 | locus YBR023C, strain chs3, stronger effect = lower value 0.0713 | locus YBR171W, strain sec66, stronger effect = lower value 0.0854 | locus YBR231C, strain swc5, stronger effect = lower value 0.0695 | locus YBR279W, strain paf1, stronger effect = lower value 0.0653 | locus YCL011C, strain gbp2, stronger effect = lower value 0.0661 | locus YCL016C, strain dcc1, stronger effect = lower value 0.0723 | locus YCL061C, strain MRC1, stronger effect = lower value 0.0708 | locus YCL069W, strain vba3, stronger effect = lower value 0.0675 | locus YCR088W, strain abp1, stronger effect = lower value 0.0687 | locus YDL005C, strain med2, stronger effect = lower value 0.0837 | locus YDL040C, strain nat1, stronger effect = lower value 0.0677 | locus YDR001C, strain nth1, stronger effect = lower value 0.0651 | locus YDR069C, strain doa4, stronger effect = lower value 0.0731 | locus YDR137W, strain rgp1, stronger effect = lower value 0.816 | locus YDR159W, strain sac3, stronger effect = lower value 0.817 | locus YDR195W, strain ref2 0.72 | locus YDR297W, strain sur2, stronger effect = lower value 0.0653 | locus YDR334W, strain swr1, stronger effect = lower value 0.0709 | locus YDR335W, strain msn5, stronger effect = lower value 0.0705 | locus YDR392W, strain spt3, stronger effect = lower value 0.11 | locus YEL003W, strain gim4, stronger effect = lower value 0.0616 | locus YEL037C, strain rad23, stronger effect = lower value 0.0635 | locus YEL061C, strain CIN8 (second series), stronger effect = lower value 0.0685 | locus YER015W, strain faa2, stronger effect = lower value 0.0696 | locus YER016W, strain bim1, stronger effect = lower value 0.0673 | locus YER155C, strain BEM2 (second series), stronger effect = lower value 0.101 | locus YFR010W, strain ubp6, stronger effect = lower value 0.0771 | locus YGL167C, strain pmr1, stronger effect = lower value 0.0844 | locus YGL173C, strain kem1, stronger effect = lower value 0.0767 | locus YGL227W, strain vid30, stronger effect = lower value 0.0694 | locus YGL240W, strain doc1, stronger effect = lower value 0.087 | locus YGL253W, strain hxk2, stronger effect = lower value 0.0606 | locus YHR013C, strain ard1, stronger effect = lower value 0.118 | locus YHR027C, strain rpn1, stronger effect = lower value 0.0722 | locus YHR030C, strain SLT2, stronger effect = lower value 0.114 | locus YHR079C, strain IRE1, stronger effect = lower value 0.132 | locus YHR142W, strain chs7, stronger effect = lower value 0.0821 | locus YJL092W, strain hpr5, stronger effect = lower value 0.066 | locus YJL095W, strain BCK1 (second series), stronger effect = lower value 0.0647 | locus YJL095W, strain BCK1, stronger effect = lower value 0.118 | locus YJL115W, strain asf1, stronger effect = lower value 0.0821 | locus YJL154C, strain vps35, stronger effect = lower value 0.0659 | locus YJL164C, strain tpk1, stronger effect = lower value 0.076 | locus YJL166W, strain qcr8, stronger effect = lower value 0.0693 | locus YJL187C, strain SWE1, stronger effect = lower value 0.0656 | locus YJR066W, strain TOR1, stronger effect = lower value -0.00728 | locus YKL160W, strain elf1, stronger effect = lower value 0.0955 | locus YKR026C, strain gcn3, stronger effect = lower value 0.0721 | locus YKR091W, strain srl3, stronger effect = lower value 0.0686 | locus YLL001W, strain dnm1, stronger effect = lower value 0.0682 | locus YLL026W, stronger effect = lower value 0.065 | locus YLL041C, strain sdh2, stronger effect = lower value 0.0651 | locus YLR027C, strain aat2, stronger effect = lower value 0.0649 | locus YLR113W, strain HOG1, stronger effect = lower value 0.129 | locus YLR221C, strain rsa3, stronger effect = lower value 0.0719 | locus YLR258W, strain gsy2, stronger effect = lower value 0.0692 | locus YLR262C, strain YPT6 (second series), stronger effect = lower value 0.0889 | locus YLR320W, strain mms22, stronger effect = lower value 0.0961 | locus YLR342W, strain FKS1, stronger effect = lower value 0.0745 | locus YLR357W, strain rsc2, stronger effect = lower value 0.136 | locus YLR370C, strain arc18, stronger effect = lower value 0.0692 | locus YLR384C, strain iki3, stronger effect = lower value 0.0665 | locus YMR058W, strain fet3, stronger effect = lower value 0.0663 | locus YMR125W, strain sto1, stronger effect = lower value 0.0829 | locus YMR129W, stronger effect = lower value 0.0652 | locus YMR205C, strain PFK2, stronger effect = lower value 0.0948 | locus YMR231W, strain pep5, stronger effect = lower value 0.0753 | locus YNL071W, strain lat1, stronger effect = lower value 0.0684 | locus YNL183C, strain NPR1, stronger effect = lower value 0.021 | locus YNL209W, strain ssb2, stronger effect = lower value 0.0691 | locus YNL248C, strain rpa49, stronger effect = lower value 0.0871 | locus YNL322C, strain KRE1 (second series), stronger effect = lower value 0.0721 | locus YNR049C, strain mso1, stronger effect = lower value 0.0642 | locus YOR001W, strain rrp6, stronger effect = lower value 0.0755 | locus YOR070C, strain gyp1, stronger effect = lower value 0.0663 | locus YOR080W, strain dia2, stronger effect = lower value 0.104 | locus YOR083W, strain WHI5, stronger effect = lower value 0.0727 | locus YOR106W, strain vam3, stronger effect = lower value 0.0721 | locus YOR231W, strain MKK1, stronger effect = lower value 0.129 | locus YOR265W, strain rbl2, stronger effect = lower value 0.0661 | locus YOR270C, strain vph1, stronger effect = lower value 0.108 | locus YPL051W, strain arl3, stronger effect = lower value 0.0733 | locus YPL078C, strain atp4, stronger effect = lower value 0.852 | locus YPL106C, strain sse1, stronger effect = lower value 0.116 | locus YPL240C, strain hsp82, stronger effect = lower value 0.0634 | locus YPL256C, strain CLN2, stronger effect = lower value 0.147
inactive: locus YER111C, strain swi4, stronger effect = lower value 0.984 | locus YJL129C, strain trk1, stronger effect = lower value 0.965 | locus YML120C, strain ndi1, stronger effect = lower value 0.928 | locus YOR290C, strain snf2, stronger effect = lower value 0.963
